# B1: unnamed (peptide)
# chain: IHTRRPSSTSQYLIR
# Molecular target: AgAbp1
# Experiment: SPOT peptide array binding signal intensity (averaged, normalized) (arbitrary units (background-subtracted, floor 0; scale differs between SH3 domains)); higher = stronger binding of the SH3 domain to the peptide
# How it was run: (§1)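 Detection of bound protein relied on anti-GST antibody, an HRP anti-mouse secondary and luminol, with imaging and quantification in Genespotter. The bound protein was GST-fused SH3 domains from four yeast species, incubated at 10 μg/ml overnight at 4°C in TBS-based blocking buffer on cellulose membranes carrying synthetic 15-mer peptides with cysteines replaced by serines. Binding signal is normalized, background-subtracted spot intensity averaged over replicates, in arbitrary units that differ between domains.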
row,Binder,SPOT peptide array binding signal intensity
1,B1,235

# Molecular target: AgBbc1
# Experiment: as above
# How it was run: as §1
row,Binder,SPOT peptide array binding signal intensity
1,B1,354

# Molecular target: AgBem1-D1
# Experiment: as above
# How it was run: as §1
row,Binder,SPOT peptide array binding signal intensity
1,B1,254

# Molecular target: AgBzz1-D1
# Experiment: as above
# How it was run: as §1
row,Binder,SPOT peptide array binding signal intensity
1,B1,73.5

# Molecular target: AgBzz1-D2
# Experiment: as above
# How it was run: as §1
row,Binder,SPOT peptide array binding signal intensity
1,B1,58.5

# Molecular target: AgCyk3
# Experiment: as above
# How it was run: as §1
row,Binder,SPOT peptide array binding signal intensity
1,B1,4

# Molecular target: AgFus1
# Experiment: as above
# How it was run: as §1
row,Binder,SPOT peptide array binding signal intensity
1,B1,406

# Molecular target: AgHof1
# Experiment: as above
# How it was run: as §1
row,Binder,SPOT peptide array binding signal intensity
1,B1,44.2

# Molecular target: AgHse1
# Experiment: as above
# How it was run: as §1
row,Binder,SPOT peptide array binding signal intensity
1,B1,202

# Molecular target: AgLsb1
# Experiment: as above
# How it was run: as §1
row,Binder,SPOT peptide array binding signal intensity
1,B1,242

# Molecular target: AgLsb4
# Experiment: as above
# How it was run: as §1
row,Binder,SPOT peptide array binding signal intensity
1,B1,32

# Molecular target: AgMyo5
# Experiment: as above
# How it was run: as §1
row,Binder,SPOT peptide array binding signal intensity
1,B1,194

# Molecular target: AgNbp2
# Experiment: as above
# How it was run: as §1
row,Binder,SPOT peptide array binding signal intensity
1,B1,106

# Molecular target: AgRvs167
# Experiment: as above
# How it was run: as §1
row,Binder,SPOT peptide array binding signal intensity
1,B1,1.33

# Molecular target: AgSho1
# Experiment: as above
# How it was run: as §1
row,Binder,SPOT peptide array binding signal intensity
1,B1,22.5

# Molecular target: AgSla1-D1-D2
# Experiment: as above
# How it was run: as §1
row,Binder,SPOT peptide array binding signal intensity
1,B1,44

# Molecular target: AgSla1-D3
# Experiment: as above
# How it was run: as §1
row,Binder,SPOT peptide array binding signal intensity
1,B1,11.8

# Molecular target: CaAbp1-D1
# Experiment: as above
# How it was run: as §1
row,Binder,SPOT peptide array binding signal intensity
1,B1,732

# Molecular target: CaAbp1-D2
# Experiment: as above
# How it was run: as §1
row,Binder,SPOT peptide array binding signal intensity
1,B1,571

# Molecular target: CaBbc1
# Experiment: as above
# How it was run: as §1
row,Binder,SPOT peptide array binding signal intensity
1,B1,415

# Molecular target: CaBem1-D1
# Experiment: as above
# How it was run: as §1
row,Binder,SPOT peptide array binding signal intensity
1,B1,43

# Molecular target: CaBzz1-D1
# Experiment: as above
# How it was run: as §1
row,Binder,SPOT peptide array binding signal intensity
1,B1,249

# Molecular target: CaBzz1-D2
# Experiment: as above
# How it was run: as §1
row,Binder,SPOT peptide array binding signal intensity
1,B1,267

# Molecular target: CaCyk3
# Experiment: as above
# How it was run: as §1
row,Binder,SPOT peptide array binding signal intensity
1,B1,17

# Molecular target: CaFus1
# Experiment: as above
# How it was run: as §1
row,Binder,SPOT peptide array binding signal intensity
1,B1,699

# Molecular target: CaHof1
# Experiment: as above
# How it was run: as §1
row,Binder,SPOT peptide array binding signal intensity
1,B1,0.5

# Molecular target: CaHse1
# Experiment: as above
# How it was run: as §1
row,Binder,SPOT peptide array binding signal intensity
1,B1,110

# Molecular target: CaLsb1
# Experiment: as above
# How it was run: as §1
row,Binder,SPOT peptide array binding signal intensity
1,B1,22

# Molecular target: CaLsb4
# Experiment: as above
# How it was run: as §1
row,Binder,SPOT peptide array binding signal intensity
1,B1,150

# Molecular target: CaMyo5
# Experiment: as above
# How it was run: as §1
row,Binder,SPOT peptide array binding signal intensity
1,B1,208

# Molecular target: CaNbp2
# Experiment: as above
# How it was run: as §1
row,Binder,SPOT peptide array binding signal intensity
1,B1,94.5

# Molecular target: CaRvs167
# Experiment: as above
# How it was run: as §1
row,Binder,SPOT peptide array binding signal intensity
1,B1,19.7

# Molecular target: CaRvs167-3
# Experiment: as above
# How it was run: as §1
row,Binder,SPOT peptide array binding signal intensity
1,B1,69.5

# Molecular target: CaSho1
# Experiment: as above
# How it was run: as §1
row,Binder,SPOT peptide array binding signal intensity
1,B1,369

# Molecular target: CaSla1-D1-D2
# Experiment: as above
# How it was run: as §1
row,Binder,SPOT peptide array binding signal intensity
1,B1,126

# Molecular target: CaSla1-D3
# Experiment: as above
# How it was run: as §1
row,Binder,SPOT peptide array binding signal intensity
1,B1,15.8

# Molecular target: ScAbp1
# Experiment: as above
# How it was run: as §1
row,Binder,SPOT peptide array binding signal intensity
1,B1,97.5

# Molecular target: ScBbc1
# Experiment: as above
# How it was run: as §1
row,Binder,SPOT peptide array binding signal intensity
1,B1,144

# Molecular target: ScBem1-D1
# Experiment: as above
# How it was run: as §1
row,Binder,SPOT peptide array binding signal intensity
1,B1,40.5

# Molecular target: ScBzz1-D1
# Experiment: as above
# How it was run: as §1
row,Binder,SPOT peptide array binding signal intensity
1,B1,50

# Molecular target: ScBzz1-D2
# Experiment: as above
# How it was run: as §1
row,Binder,SPOT peptide array binding signal intensity
1,B1,50.5

# Molecular target: ScCyk3
# Experiment: as above
# How it was run: as §1
row,Binder,SPOT peptide array binding signal intensity
1,B1,35

# Molecular target: ScFus1
# Experiment: as above
# How it was run: as §1
row,Binder,SPOT peptide array binding signal intensity
1,B1,593

# Molecular target: ScHof1
# Experiment: as above
# How it was run: as §1
row,Binder,SPOT peptide array binding signal intensity
1,B1,1

# Molecular target: ScHse1
# Experiment: as above
# How it was run: as §1
row,Binder,SPOT peptide array binding signal intensity
1,B1,465

# Molecular target: ScLsb1
# Experiment: as above
# How it was run: as §1
row,Binder,SPOT peptide array binding signal intensity
1,B1,3

# Molecular target: ScLsb2
# Experiment: as above
# How it was run: as §1
row,Binder,SPOT peptide array binding signal intensity
1,B1,162

# Molecular target: ScLsb3
# Experiment: as above
# How it was run: as §1
row,Binder,SPOT peptide array binding signal intensity
1,B1,158

# Molecular target: ScLsb4
# Experiment: as above
# How it was run: as §1
row,Binder,SPOT peptide array binding signal intensity
1,B1,6.5

# Molecular target: ScMyo3
# Experiment: as above
# How it was run: as §1
row,Binder,SPOT peptide array binding signal intensity
1,B1,82

# Molecular target: ScMyo5
# Experiment: as above
# How it was run: as §1
row,Binder,SPOT peptide array binding signal intensity
1,B1,243

# Molecular target: ScNbp2
# Experiment: as above
# How it was run: as §1
row,Binder,SPOT peptide array binding signal intensity
1,B1,267

# Molecular target: ScPex13
# Experiment: as above
# How it was run: as §1
row,Binder,SPOT peptide array binding signal intensity
1,B1,10.8

# Molecular target: ScRvs167
# Experiment: as above
# How it was run: as §1
row,Binder,SPOT peptide array binding signal intensity
1,B1,19.8

# Molecular target: ScSho1
# Experiment: as above
# How it was run: as §1
row,Binder,SPOT peptide array binding signal intensity
1,B1,585

# Molecular target: ScSla1-D1-D2
# Experiment: as above
# How it was run: as §1
row,Binder,SPOT peptide array binding signal intensity
1,B1,172

# Molecular target: ScSla1-D3
# Experiment: as above
# How it was run: as §1
row,Binder,SPOT peptide array binding signal intensity
1,B1,14.5

# Molecular target: SpAbp1-D1
# Experiment: as above
# How it was run: as §1
row,Binder,SPOT peptide array binding signal intensity
1,B1,826

# Molecular target: SpBbc1
# Experiment: as above
# How it was run: as §1
row,Binder,SPOT peptide array binding signal intensity
1,B1,60

# Molecular target: SpBzz1-D1
# Experiment: as above
# How it was run: as §1
row,Binder,SPOT peptide array binding signal intensity
1,B1,632

# Molecular target: SpBzz1-D2
# Experiment: as above
# How it was run: as §1
row,Binder,SPOT peptide array binding signal intensity
1,B1,6.5

# Molecular target: SpCyk3
# Experiment: as above
# How it was run: as §1
row,Binder,SPOT peptide array binding signal intensity
1,B1,10

# Molecular target: SpHof1
# Experiment: as above
# How it was run: as §1
row,Binder,SPOT peptide array binding signal intensity
1,B1,51

# Molecular target: SpHof1-2
# Experiment: as above
# How it was run: as §1
row,Binder,SPOT peptide array binding signal intensity
1,B1,10.5

# Molecular target: SpHof1-3
# Experiment: as above
# How it was run: as §1
row,Binder,SPOT peptide array binding signal intensity
1,B1,669

# Molecular target: SpHse1
# Experiment: as above
# How it was run: as §1
row,Binder,SPOT peptide array binding signal intensity
1,B1,352

# Molecular target: SpLsb1
# Experiment: as above
# How it was run: as §1
row,Binder,SPOT peptide array binding signal intensity
1,B1,292

# Molecular target: SpLsb4
# Experiment: as above
# How it was run: as §1
row,Binder,SPOT peptide array binding signal intensity
1,B1,138

# Molecular target: SpMyo1
# Experiment: as above
# How it was run: as §1
row,Binder,SPOT peptide array binding signal intensity
1,B1,138

# Molecular target: SpNbp2
# Experiment: as above
# How it was run: as §1
row,Binder,SPOT peptide array binding signal intensity
1,B1,96.5

# Molecular target: SpPex13
# Experiment: as above
# How it was run: as §1
row,Binder,SPOT peptide array binding signal intensity
1,B1,10

# Molecular target: SpRvs167
# Experiment: as above
# How it was run: as §1
row,Binder,SPOT peptide array binding signal intensity
1,B1,31.3

# Molecular target: SpSla1-D1-D2
# Experiment: as above
# How it was run: as §1
row,Binder,SPOT peptide array binding signal intensity
1,B1,2

# Molecular target: SpSla1-D3
# Experiment: as above
# How it was run: as §1
row,Binder,SPOT peptide array binding signal intensity
1,B1,6

# — the supplement of paper PMC4466140
